In the supplement of paper PMC6555819 one finds PBM binding z-score data, which are given here for eight sequences.

Common to all, as to test: PBM binding z-score (relative to random genomic background probes); higher = stronger binding; sequences stand for … in GC…GCGATTGACAGCGTAGAATGAAGG
Test [1] has as its system PPARg:RXRa DBDmut IVT, anti-RXR (DBD mutation: RXRa K156A/R161A, NR concentration 270 nM, RXRa partner concentration 90 nM). Summed up: (§1)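 Binding z-scores were set against random background probes. The data came from custom Agilent 4×180K protein-binding microarrays carrying double-stranded probes with 34-nt variable regions, incubated 1 h with ligand-free nuclear receptor dimers. Partner-specific antibodies detected binding, and scanned fluorescence was regression-normalized.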

The subject of test [2] is PPARg:RXRa IVT, anti-PPARg (NR concentration 270 nM, RXRa partner concentration 90 nM). Summed up:
as §1

Test [3] has as its system PPARg DBDmut:RXRa IVT, anti-PPARg (DBD mutation: PPARg1 K132A/R137A, NR concentration 270 nM, RXRa partner concentration 90 nM). The method in brief:
as §1

For test [4], the system named is PPARg DBDmut IVT, anti-PPARg (DBD mutation: PPARg1 K132A/R137A, NR concentration 270 nM). The method in brief: as §1
Test [5] relates to PPARg homodimer (NR concentration 180 nM). Summed up:
as §1

Test [6] relates to PXR:RXRa (NR concentration 270 nM, RXRa partner concentration 90 nM). The method in brief: as §1
Test [7] relates to PXR homodimer (NR concentration 270 nM). Summed up:
as §1

In test [8] the test system is RARa:RXR (NR concentration 270 nM, RXRa partner concentration 90 nM). Summed up:
as §1

Test [9] relates to RARa homodimer (NR concentration 270 nM). The method in brief:
as §1

Test [10] has as its system RARb:RXRa (NR concentration 270 nM, RXRa partner concentration 90 nM). Summed up:
as §1

Test [11] deals with RARb homodimer (NR concentration 270 nM). Summed up: as §1
The subject of test [12] is RARg:RXRa (NR concentration 270 nM, RXRa partner concentration 90 nM). Summed up: as §1
Test [13] has as its system RARg homodimer (NR concentration 270 nM). The method in brief: as §1
Test [14] has as its system RXRa DBDmut IVT, anti-RXR (DBD mutation: RXRa K156A/R161A, NR concentration 90 nM). Summed up:
as §1

For test [15], the system named is RXRa homodimer (NR concentration 180 nM). Summed up:
as §1

Test [16] deals with THRa:RXRa (NR concentration 90 nM, RXRa partner concentration 90 nM). The method in brief:
as §1

Test [17] deals with THRa homodimer (NR concentration 90 nM). The method in brief: as §1
The test system of test [18] is VDR homodimer (NR concentration 270 nM). Summed up: as §1

Regarding TGAATGAGGTTAAAGAGCAGGGAACGTGGCGTCG, the PBM binding z-score was 2.26 in [1]; 3.24 in test [2]; -0.099 in test [3]; -0.275 in [4]; 0.719 in [5]; 1.53 in [6]. In addition, the PBM binding z-score is -0.274 in [7]; 2.52 in test [8]; 0.12 in test [9]; 1.94 in test [10]; 0.754 in test [11]; 2.13 in [12]. Also, the PBM binding z-score in test [13] was found to be 1.34; in test [14], 1.01; in test [15], 3.19; in test [16] it was 2.39; in test [17], 0.467; in [18] it was 0.665.
With CGTCCAAGGTCGGCAGGTCAGTGAAAGCGACGTG, the PBM binding z-score in test [1] is -0.305; in test [2], 0.214; in test [3], -0.718; in test [4], -1.66; in [5], 0.288; in test [6], 1.23. Moreover, the PBM binding z-score is -0.703 in test [7]; 1.88 in test [8]; -0.686 in test [9]; 3.17 in test [10]; 3.1 in test [11]; 3.38 in test [12]. In addition, the PBM binding z-score in test [13] is 3.66; in [14], 1.36; in test [15] it was 2.08; in test [16], 2.13; in test [17], 0.0758; in test [18], 0.171.
Turning to ACAGACAGGTGAGCGAAGGTAACTCAGCTGGACG, the PBM binding z-score in test [1] was 0.465; in test [2], 0.783; in test [3], 0.567; in [4], -0.608; in test [5], -0.706; in test [6], -0.51. For the same sequence, the PBM binding z-score was -0.963 in test [7]; 0.056 in test [8]; -0.65 in test [9]; 0.608 in [10]; 0.0254 in test [11]; 0.199 in [12]. Also, the PBM binding z-score was 0.463 in test [13]; -0.651 in [14]; 0.258 in test [15]; 1.74 in test [16]; -0.377 in [17]; -0.771 in [18].
As for ATATGTAGGTTACATCCGGTTCATTCAGGCTATG, the PBM binding z-score was determined as 7.75 in test [1]; 7.32 in test [2]; 3.76 in [3]; 2.01 in test [4]; 1.08 in test [5]; 3.66 in test [6]. The PBM binding z-score came out at 5.68 in [7]; 1.55 in test [8]; 0.415 in test [9]; 1.22 in test [10]; 1 in [11]; 1.42 in test [12]. The PBM binding z-score worked out at 1.13 in [13]; 1.95 in [14]; 1.54 in test [15]; 2.03 in [16]; 0.768 in [17]; 4.45 in test [18].
With CCTACTGGGCCATCACGTCATTGATATCAACGTT, the PBM binding z-score was 4.36 in [1]; 3.56 in test [2]; 0.399 in test [3]; 0.151 in test [4]; 0.3 in [5]; -0.248 in [6]. Further, the PBM binding z-score was 0.0325 in test [7]; 0.0611 in test [8]; -0.31 in test [9]; 0.25 in test [10]; 0.0558 in [11]; 0.0905 in test [12]. Further, the PBM binding z-score is 0.383 in test [13]; -0.0697 in [14]; -0.108 in test [15]; -0.192 in [16]; 0.107 in test [17]; -0.136 in test [18].
On to ACTATTTGGTCAGCTGAGGTCACACACAATTCGG, for which the PBM binding z-score in test [1] is 1.59; in [2], 2.69; in test [3], 1.5; in test [4] it was 1.46; in test [5], 2.9; in test [6], 5.26. The PBM binding z-score was 1.97 in test [7]; 4.3 in [8]; 1.66 in [9]; 3.65 in test [10]; 4.69 in test [11]; 4.24 in test [12]. The PBM binding z-score was 4.48 in [13]; 2.02 in [14]; 4.4 in test [15]; 5.09 in test [16]; 5.11 in test [17]; 3.67 in test [18].
For GCAGACAGGTGAAACGCAGGTAACTCAAGGTGGC, the PBM binding z-score in test [1] was 1.07; in [2], 0.401; in [3], -0.233; in test [4], -0.299; in test [5], -0.279; in test [6], -0.0534. The PBM binding z-score is -0.612 in test [7]; 0.593 in test [8]; -0.358 in [9]; 0.608 in [10]; 0.0427 in test [11]; 0.907 in test [12]. Also, the PBM binding z-score in test [13] was 0.318; in test [14] it was -0.708; in [15], 0.523; in test [16], 1.76; in test [17], -0.397; in [18], -0.202.
For the sequence CCTCGGAGGACAACAGGAGGTCAGAACTGCCAGA, the PBM binding z-score in test [1] is 0.236; in [2], 0.269; in test [3], -1.45; in test [4], -1.02; in test [5] it was 1.52; in [6], 1.92. For the same sequence, the PBM binding z-score is 0.393 in test [7]; 2.08 in test [8]; 0.134 in test [9]; 2.68 in test [10]; 3.33 in test [11]; 3.23 in test [12]. Besides, the PBM binding z-score in test [13] is 3.05; in test [14], 0.497; in [15], 1.81; in [16] it was 2.59; in [17], 0.726; in test [18], 0.781.
